According to PubChem BioAssay (NCI):
Several values for one entry are separate records, joined by “and”; a condition that tells them apart may be missing. Equal values may be shown once. This is part of a sample that, as a whole, favours compounds with a hit. Of some 83,000 tested, about 20% had one in any assay.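 Growth was measured after 48 h exposure to one concentration of compound in 96-well plates. Values under 10 count as active.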 Unmarked numbers belong to inactive results. Activity calls are given as the source filed them.

Key:
Experiment in all cases: NCI-60 one-dose screen, 48 h (100 = growth as untreated, 0 = no growth, -100 = all killed)
Conditions in all cases: 10 µM unless noted
NCI-H23 lung = test system: NCI-H23 lung
NCI-H226 lung = test system: NCI-H226 lung
NCI-H322M lung = test system: NCI-H322M lung
HOP-62 NSCLC = test system: HOP-62 NSCLC
NCI-H460 lung = test system: NCI-H460 lung
HOP-92 NSCLC = test system: HOP-92 NSCLC
NCI-H522 lung = test system: NCI-H522 lung
A549/ATCC NSCLC = test system: A549/ATCC NSCLC
786-0 renal = test system: 786-0 renal
COLO 205 colon = test system: COLO 205 colon
DU-145 prostate = test system: DU-145 prostate
K-562 leukemia = test system: K-562 leukemia
MALME-3M melanoma = test system: MALME-3M melanoma
MDA-MB-231 breast = test system: MDA-MB-231 breast
RXF 393 renal = test system: RXF 393 renal
SF-268 CNS = test system: SF-268 CNS
SF-295 CNS = test system: SF-295 CNS
SF-539 CNS = test system: SF-539 CNS
UACC-257 melanoma = test system: UACC-257 melanoma
M14 melanoma = test system: M14 melanoma

| Compound | growth (NCI-H23 lung) | growth (NCI-H226 lung) | growth (NCI-H322M lung) | growth (HOP-62 NSCLC) | growth (NCI-H460 lung) | growth (HOP-92 NSCLC) [%] | growth (NCI-H522 lung) | growth (A549/ATCC NSCLC) | growth (786-0 renal) | growth (COLO 205 colon) | growth (DU-145 prostate) | growth (K-562 leukemia) | growth (MALME-3M melanoma) | growth (MDA-MB-231 breast) | growth (RXF 393 renal) | growth (SF-268 CNS) | growth (SF-295 CNS) | growth (SF-539 CNS) | growth (UACC-257 melanoma) [%] | growth (M14 melanoma) |
| --- | --- | --- | --- | --- | --- | --- | --- | --- | --- | --- | --- | --- | --- | --- | --- | --- | --- | --- | --- | --- |
| COc1cc2c(cc1OC)[C@@H]1C(=O)c3ccc4c(c3O[C@@H]1CO2)C[C@H](C(C)C)O4 | 34.2% | 62.8% | 82.1% | 63.6% | 51.5% | 57.3 | 30.5% | 65.5% | 60.2% | 82.4% | 85.5% | 19.9% | 56.5% | 78.3% | 102% | 79.7% | 18.6% | 70.7% | 58 | 75.4% |
| CCCCn1c(=O)c(C(=O)NCc2ccccc2Cl)c(O)c2ccccc21 | 54.1% | 63% | 75.2% | 76.9% | 67.6% | 66.9 | 73.4% | 58% | 52.2% | 92.8% | 84.6% | 42.3% | 98% | 88.7% | 87.7% | 80.8% | 51.8% | 97.4% | 80.9 | 59.4% |
| CC[C@H](CC[C@@H](C)[C@H]1CC[C@H]2[C@@H]3CC[C@H]4C[C@]5(CC[C@]4(C)[C@H]3CC[C@]12C)OO[C@](C)(C(F)(F)F)O5)C(C)C | 92.3% | 89.7% | 91.5% | 81.7% | 95.1% | 87.4 | 92.8% |  | 97% | 96.4% | 97.2% | 93.9% | 86% | 94.5% | 106% | 87.4% | 94.6% | 97.8% | 95.3 | 97.1% |
| COc1ccc2c(c1)C1(C)CCN(C)CC(C1)C2O (configuration not stated) | 98.1% | 81.7% | 105% | 100% | 105% | 101 | 90.2% | 95.1% | 94.8% | 103% | 104% | 99.9% | 93.3% | 113% | 97% | 100% |  | 97.2% | 97 | 98.1% |
| COc1ccc(O)c2c(=O)c3c(OC)cc4c(c3oc12)[C@@H]1C=CO[C@@H]1O4 | 6.73% (active) | 36.8% | 42.4% | 36.6% | 8.73% (active) | 70.5 | 41.9% | 50% | 74.6% |  | 21.9% | 101% | 62.8% | 67% | 61.6% | 54.9% | 81.6% | 37.9% | 89.6 | 67.4% |
| Cc1cc(NC(=O)NCCCOc2ccc(N3C(N)=NC(N)=NC3(C)C)cc2Cl)ccc1S(=O)(=O)F | 24.1% | 55.7% | 54.2% | 51.9% | 13.6% | 74.6 | 7.9% (active) | 14.7% | 40.1% |  | 33.6% | 25.1% | 55.6% | 71.7% | 48.6% | 32.7% | 30.4% | 17.5% | 25.9 | 41% |
| O=C(O)c1cc([N+](=O)[O-])cc([N+](=O)[O-])c1 | 107% | 97% | 105% | 85.6% | 106% | 88.2 | 67.9% | 79.6% | 97.9% | 118% | 109% | 116% | 109% | 120% |  | 97% | 101% | 104% | 61.8 | 95.9% |
| NC1CN2CCC1CC2 (configuration not stated) | 98.7% | 101% | 96.5% | 101% | 109% | 77.7 | 97.9% | 105% | 89.4% | 104% |  | 87.6% | 105% | 98.3% | 103% | 97.2% | 95.9% | 95.6% | 101 | 97.8% |
| O=C(O)c1ccc(=O)[nH]c1 | 88.5% and 105% | 96.3% and 89.5% | 108% and 105% | 98.8% and 85.9% | 111% and 104% | 100 | 101% and 99.9% | 87.7% | 96.7% and 99.6% | 98.3% and 98.9% | 114% and 111% | 102% and 89.2% | 109% and 104% | 102% and 104% |  | 101% and 104% | 113% and 96.2% | 89.5% and 98.2% |  | 102% and 95.8% |
| CNC(=O)Oc1ccc(Cl)cc1SSc1cc(Cl)ccc1OC(=O)NC | 65.4% | 102% | 103% | 95.2% | 60.1% | 42.7 | 51.2% | 103% | 110% |  | 96.7% | 63.1% | 78.2% | 78.3% | 107% | 65.8% | 75.7% | 98.2% | 79 | 112% |
| CCC1CCC(=O)O1 (configuration not stated) | 110% and 111% | 97.4% and 110% | 102% and 104% | 96.9% and 115% | 103% and 110% | 123 | 85.1% and 105% | 112% and 105% | 98.1% and 107% |  | 112% and 116% | 110% and 119% | 98.2% and 116% | 106% and 112% | 101% and 124% | 106% and 110% | 119% | 98.7% and 106% | 105 | 107% and 114% |
| O=c1[nH]c(=O)[nH]c(=O)[nH]1 | 97.9% | 122% | 104% | 85.2% | 111% | 113 | 95.5% |  | 96.9% | 115% | 119% | 65.2% | 114% | 122% | 91.1% | 116% | 97.6% | 104% | 146 | 111% |
| O=S1(=O)OCCO1 | 96.5% | 103% | 95.4% | 103% | 103% | 102 | 96.3% | 102% | 101% | 106% | 104% | 99.1% | 88.8% |  | 103% | 98.2% | 98.3% | 95.1% | 96.7 | 103% |
| C/C(=N/OC(=O)N(C)C)c1ccc(Cl)c(Cl)c1 | 98.2% | 102% | 96.1% | 107% | 107% | 102 | 102% | 82.7% | 103% |  | 121% | 120% | 115% | 105% | 108% | 105% | 112% | 114% | 97.4 | 113% |
